Common to all, as to test: NCI-60 one-dose screen, 48 h (100 = growth as untreated, 0 = no growth, -100 = all killed)
What all share (conditions): 10 µM unless noted

Assay [1] concerns HCT-15 colon.
In assay [2] the test system is HT29 colon.
Assay [3] has as its system SNB-75 CNS.
Assay [4] concerns SNB-19 CNS.
The test system of assay [5] is U251 CNS.
Assay [6] deals with PC-3 prostate.
Assay [7] has as its system SK-MEL-5 melanoma.
The subject of assay [8] is UACC-62 melanoma.
For assay [9], the system named is SK-MEL-28 melanoma.
For assay [10], the system named is SK-MEL-2 melanoma.
The subject of assay [11] is EKVX NSCLC.
The test system of assay [12] is SN12C renal.
Assay [13] concerns UO-31 renal.
For assay [14], the system named is TK-10 renal.
Assay [15] deals with ACHN renal.
For assay [16], the system named is CAKI-1 renal.
For assay [17], the system named is A498 renal.
Assay [18] deals with CCRF-CEM leukemia.
Assay [19] concerns MOLT-4 leukemia.
Assay [20] relates to LOX IMVI melanoma.

SMILES strings stand for the structures. This is part of a sample that, as a whole, favours compounds with a hit. Of some 83,000 tested, about 20% had one in any assay.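 Single-concentration screen, 48 h exposure, 96-well plates. Endpoint: percent growth. Below 10 = active.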 Values without a mark were called inactive. The source made the active and inactive calls.

As to `CC(=O)c1ccc2c(c1)CCN2`, the growth in assay [1] was 105%; in assay [2], 101%; in assay [3], 93.1%; in [4] it was 98.3%; in assay [5], 97.1%; in [6] it was 98.6%. Further, the growth is 105% in assay [7]; 102% in assay [8]; 109% in assay [9]; 104% in [10]; 117% in assay [11]; 96.7% in [12]. In addition, the growth in assay [13] was 94.2%; in assay [14] it was 98.1%; in assay [15], 100%; in assay [16], 111%; in assay [17], 117%; in assay [18], 94.9%. Besides, the growth in assay [19] was 94.2%.
Turning to `COc1ccc(/C=C(\C#N)n2nnc3cc(F)c(F)cc32)c(OC)c1OC`, the growth in assay [1] is 43.7%; in assay [2] it was 64.5%; in assay [3] it was 82%; in [4], 82.9%; in [5], 73.9%; in assay [6], 57.9%. Besides, the growth in assay [7] was 60.5%; in assay [8], 58.6%; in assay [9], 77.3%; in [10], 79%; in assay [11], 72.8%; in assay [12] it was 67%. Further, the growth was 52.4% in assay [13]; 126% in assay [14]; 66.2% in assay [15]; 87.7% in assay [16]; 91% in [17]; 23.4% in assay [18].
`C=C1c2c(C)nn(-c3ccc(S(N)(=O)=O)cc3)c2N(C)C23CC1C1(C)c4c(C)nn(-c5ccc(S(N)(=O)=O)cc5)c4N(C)C(C)(CC12)C3` (stereo unspecified): the growth in assay [1] is 14.6%; in assay [2], 13.6%; in assay [3] it was 76%; in assay [4] it was 43%; in assay [5], 24.7%; in [6], 23.6%. The growth in assay [7] was 45.5%; in assay [8], 37.5%; in [9], 30.7%; in [10], 44.7%; in [11] it was 29.6%; in [12], 32.4%. Also, the growth was 25.5% in assay [13]; 14.1% in [15]; 40.7% in assay [16]; 75.3% in [17]; 18.7% in assay [18].
For the compound `C=C(C)[C@@H]1CC[C@]2(CNCCO)CC[C@]3(C)[C@H](CC[C@@H]4[C@@]5(C)CCC(N)[C@@](C)(CO)[C@@H]5CC[C@]43C)[C@@H]12` (stereo partly specified), the growth in assay [1] is 32.4%; in assay [2], -56.8% (active); in assay [3] it was 73.5%; in [4] it was 29.8%; in assay [5], -86.1% (active); in assay [6], 20.1%. Also, the growth in assay [7] was -96.1% (active); in [8] it was -75.7% (active); in [9] it was -85.7% (active); in assay [10] it was -19% (active); in [11], 40%; in assay [12], -11.4% (active). For the same compound, the growth was 66.1% in assay [13]; -47.4% (active) in assay [14]; 54.4% in assay [15]; 71.2% in assay [16]; 78.1% in [17]; -38.7% (active) in [18].
Consider `C=C(CNCCc1ccc(O)cc1)[C@@H]1CC[C@]2(COC3CCCCO3)CC[C@]3(C)[C@H](CC[C@@H]4[C@@]5(C)CCC(NCCO)C(C)(C)[C@@H]5CC[C@]43C)[C@@H]12` (stereo partly specified), for which the growth in assay [1] is -93.5% (active); in assay [2] it was -90.3% (active); in assay [3], -17.6% (active); in assay [4], -93.9% (active); in assay [5] it was -95% (active); in assay [6] it was -92.6% (active). Moreover, the growth was -95.4% (active) in assay [7]; -85.9% (active) in [8]; -94.4% (active) in assay [9]; -81.3% (active) in assay [10]; -77.5% (active) in assay [11]; -92.2% (active) in [12]. Further, the growth in [13] was -97.3% (active); in assay [15] it was -99.2% (active); in assay [16] it was -92.1% (active); in assay [17] it was -1.47% (active); in [18], -51.1% (active).
For `COc1ccc(/C(C)=C(\c2ccc(Cl)cc2)c2ccc(OCCN(C)C)cc2)cc1F`, the growth in assay [1] is 16.4%; in [2], 8.32% (active); in [3], 75.4%; in assay [4] it was 80%; in assay [5], 46%; in [6], 51.2%. The growth in assay [7] was 55%; in assay [20], -44.6% (active); in assay [9], 30.9%; in assay [10] it was 105%; in assay [11], 81.6%; in [12] it was 70.6%. Further, the growth was 54.7% in assay [13]; 59.1% in assay [14]; 92% in assay [15]; 56.2% in assay [16]; 98.5% in assay [17]; 40.2% in assay [18]. For the same compound, in assay [19], the growth was 39.5%.
Regarding `O=C1NN(C(=O)c2ccc(O)cc2)C(c2ccccc2)=N/C1=C\c1cn(-c2ccccc2)nc1-c1ccccc1`, the growth in [1] was 103%; in assay [2], 95.1%; in assay [3], 77.4%; in [4], 92.5%; in assay [5], 96.2%; in assay [6] it was 104%. The growth in assay [7] is 98.7%; in assay [8] it was 92.9%; in assay [9] it was 101%; in [10], 100%; in assay [11], 102%; in assay [12], 89.2%. For the same compound, the growth was 78.6% in assay [13]; 84.7% in assay [14]; 88.4% in assay [15]; 98.6% in assay [16]; 88.8% in [17]; 89.7% in assay [18].
As for `C=C1c2c(C)nn(-c3ccc(N)cc3)c2N(C)C23CC1C1(C)c4c(C)nn(-c5ccc(N)cc5)c4N(C)C(C)(CC12)C3` (stereo unspecified), the growth in [1] was 38.5%; in [2], 61.7%; in [3], 109%; in [4], 80.7%; in assay [5] it was 79.1%; in assay [6], 53.1%. In addition, the growth in [7] is 52.9%; in assay [8] it was 77.1%; in assay [9], 85.1%; in assay [10], 79.2%; in assay [11] it was 52.3%; in [13], 51%. The growth in assay [14] is 76.2%; in assay [15], 58.9%; in assay [16], 76.6%; in assay [17], 89.4%; in [18], 47.8%.
As to `C[C@@H]1CC[C@@H]2[C@@H]1[C@H](OC(=O)c1ccc3ccccc3c1)[C@]1(C3CCCCC3)C[C@@H](OC(=O)CO)[C@@]2(C)O1`, the growth was 40.9% in [1]; 20.7% in assay [2]; 64.9% in [3]; 84.1% in [4]; 48.9% in assay [5]; 22.2% in assay [6]. Besides, the growth in assay [7] is 88.6%; in [8], 73.6%; in [9], 70.2%; in assay [10] it was 69.5%; in assay [11], 62%; in assay [12], 24%. For the same compound, the growth in assay [13] was -43.6% (active); in [14] it was 79.2%; in assay [15], 7.83% (active); in [16], -31% (active); in assay [17] it was -85% (active); in assay [18], 48.3%.

The values above are taken from PubChem BioAssay (NCI).
